From PubChem BioAssay
A selection: hits, their analogues and other compounds. The true share with any hit is near 3.5%.
FBW7 act: activators of human E3 ligase FBW7; hit rate 0.13% among 650,000; AlphaScreen FBW7–phospho-cyclin E peptide binding, activator screen; normalized activity (activation), % at 26.1 µM; AID 1259310; in the data active means normalized activity above about 1.9%;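 further: purified mutant Fbw7 with reduced substrate affinity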
TEAD-YAP inh: TEAD-YAP interaction inhibition. hit rate 1.4% among 640,000. inhibition, % at 9.12 µM. HEK-TIYL cells, TEAD-Gal4/YAP UAS-luciferase luminescence. AID 1259422; in the data active means inhibition above about 32%;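 further: 0% = median of test compound wells and 100% = reference inhibitor wells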
MITF inh: human MITF inhibition, primary screen | O75030 | AlphaScreen MITF homodimerization, bead proximity signal | inhibition, % at 2.6 µM | hit rate 0.91% among 650,000 | AID 1259374; in the data active means inhibition above about 50%;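 further: 0% = vehicle wells with protein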
GPR151 activ: human GPR151 activation; Q8TDV0; PathHunter beta-arrestin GPR151 cells, luminescence; activation, % at 11.2 µM; hit rate 1% among 650,000; AID 1508602; in the data active means activation above about 4.9%;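 further: 0% = median of compound wells and 100% = cells with positive control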
GPR151 conf act: human GPR151 activation, confirmation screen; GPR151 PathHunter beta-arrestin cells, luminescence, 90 min; % of EA-reagent control over plate median; AID 1508609; activation, % at 11.2 µM; 6,700 tested, under 10 active; shares compounds with GPR151 activ;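 active means mean percent activation across replicates above the confirmation screen cutoff of 4.91%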
GPR119 ag: counter-screen for GPR151 activators: effect on human GPR119. shares compounds with GPR151 activ. hit rate 0.3% among 6,700. activation, % at 11.2 µM. AID 1508611. GPR119 PathHunter beta-arrestin cells, luminescence, 90 min; 0 = compound-well median, 100 = enzyme-acceptor control;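 active means mean percent activation in the counterscreen above 29.09%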;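 further: counterscreen on off-target GPR119 to flag nonselective hits from the GPR151 activator screen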
Target sequence (Q8TDV5 whole entry, looked up): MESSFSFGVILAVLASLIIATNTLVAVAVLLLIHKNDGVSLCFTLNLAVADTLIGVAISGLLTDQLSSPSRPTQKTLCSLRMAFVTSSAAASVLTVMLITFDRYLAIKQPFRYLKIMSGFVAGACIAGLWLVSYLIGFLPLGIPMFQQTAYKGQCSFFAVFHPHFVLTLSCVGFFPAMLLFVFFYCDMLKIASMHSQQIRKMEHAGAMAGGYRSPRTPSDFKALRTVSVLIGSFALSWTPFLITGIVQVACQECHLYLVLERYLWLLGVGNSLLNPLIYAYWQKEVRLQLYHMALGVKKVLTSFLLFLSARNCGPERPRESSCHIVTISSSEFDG
Active calls of the source: *; x = no result given.

SMILES	FBW7 act	TEAD-YAP inh	MITF inh	GPR151 activ	GPR151 conf act	GPR119 ag
COc1ccc(NC(=S)Nc2ccc(S(=O)(=O)N3CCOCC3)cc2)c(OC)c1	0	5	6	5.2*	1	4
CCCCN(C)S(=O)(=O)c1ccc(C(=O)Nc2ccc3sc(C)nc3c2)cc1	0	61*	27	5.2*	0	13
Cc1nn(C)cc1CN1CCC(CO)(CCOc2ccccc2)CC1	0	5	4	11*	1	8
COc1cc(CN2CCN(Cc3cccc(C)c3)CC2)cc(OC)c1OC	-1	-4	42	0	x	x
CCOc1ccccc1OCC(=O)Nc1ccc2c(c1)OCO2	0	-27	4	2	x	x
CCCCCCOc1ccc(-c2ncc(CCCCC)cn2)cc1	0	6	0	5.8*	0	-9
CCOc1cc(C(NC(=O)C(C)C)c2cc([N+](=O)[O-])c3cccnc3c2O)ccc1O (stereo not drawn)	-1	9	35	1	x	x
Cc1cc(C(=O)Nc2cccc(NC(=O)c3ccccc3)c2)ccc1[N+](=O)[O-]	0	-11	8	6.3*	0	3
Cc1ccnc(Nc2cccc3ncc(-c4ccc(NS(C)(=O)=O)cc4)cc23)c1	0	-9	4	3	x	x
Cc1csc(Sc2ccc([N+](=O)[O-])cc2C(=O)OCC(=O)Nc2cc(C)on2)n1	0	-2	13	0	x	x
N#C/C(=C\c1ccc(-c2cc(Cl)ccc2Cl)o1)C(=O)Nc1cccc2ncccc12	x	x	-1	5.7*	0	8
O=C(CC(=O)c1ccccc1O)c1ccc(Br)cc1	0	-30	-9	5.4*	-1	-8
CC1CCN(S(=O)(=O)c2cccc(-c3nnc(-c4cccc([N+](=O)[O-])c4)o3)c2)CC1	0	6	0	5.6*	1	3
COc1cccc(N(C(=O)CN2C(=O)C3CC=CCC3C2=O)c2nc3ccccc3s2)c1 (stereo not drawn)	0	-80	-3	4	x	x
COc1ccc(O)c(/C=N/NC(=O)c2cc([N+](=O)[O-])cc([N+](=O)[O-])c2)c1	0	-9	20	7.0*	-1	-10
O=C1CCC(=O)N1CCC1=CCCCC1	0	14	4	1	x	x
Cc1ccc(C(=O)N2CCN3C(=O)[C@@H]4CCCN4C(=O)[C@H]3C2)cc1	0	-1	13	0	x	x
O=C(NC1CCCCC1O)c1ccccc1C(F)(F)F (stereo not drawn)	0	-5	16	9.2*	0	-10
COCCn1c(C)cc(C2=NNC(=Nc3ccc(C)cc3)SC2)c1C	0	-3	-5	0	x	x
COC(=O)COc1ccc2c(C)c(C)c(=O)oc2c1C	1	3	8	-1	x	x
Cc1ccc(-n2c(=O)c(C#N)cc3c(=O)n4cccc(C)c4nc32)c(C)c1	1	-6	-1	-1	x	x
COc1cccc(NC(=O)CCC2CCN(C(=O)Cc3cccnc3)CC2)c1	0	-2	7	0	x	x
COCCOC1CCN(c2nc3nonc3nc2NC2CCCC2)CC1	0	5	8	-1	x	x
COC(=O)c1cc(NS(=O)(=O)c2ccc3ccccc3c2)ccc1Cl	0	3	1	5.0*	0	4
CC1=CN2C(=N)/C(=C/c3cc(C)n(-c4ccccc4F)c3C)C(=O)N=C2S1	0	-21	6	1	x	x
SMILES	FBW7 act	TEAD-YAP inh	MITF inh	GPR151 activ	GPR151 conf act	GPR119 ag
COc1ccc(CCNc2cc(Nc3cnccn3)ncn2)cc1	0	3	12	-1	x	x
S=C(Nc1ccc2c(c1)OCO2)Nc1ccc2c(c1)OCO2	0	-18	2	-1	x	x
C=C(C)CNc1nncc(-c2ccccc2C)n1	0	-5	-6	6.2*	0	1
C=CCN1C(=O)C2(NC(=O)c3c(sc(C)c3C)N2)c2ccccc21 (stereo not drawn)	0	-5	12	1	x	x
CCOC(=O)CSc1nc2ccccc2c(=O)n1Cc1ccccc1OC	0	6	7	5.2*	0	1
CC(C)N(CCNc1nc(NCCCN2CCCC2=O)nc2c1ncn2-c1ccsc1)C(C)C	0	7	5	1	x	x
CCCS(=O)(=O)N1CCN(Cc2ccc(OC)c(Br)c2)CC1	0	6	11	1	x	x
CC(=O)c1ccc(Nc2c(-c3ccccc3)c(=O)c2=O)cc1	0	8	23	5.4*	0	-8
CCN(CC)C(=O)C1CCCN(c2nc(Nc3ccc(NC(C)=O)cc3)c3ncn(Cc4ccc(C(F)(F)F)cc4)c3n2)C1 (stereo not drawn)	0	3	0	0	x	x
